Reference: the supplement of paper PMC10849652
Of roughly 7,900 targets only a part is listed; those with a hit were picked by preference. About 0.6% of all pairs of compound and target were hits.

Tests used:
Test in all cases: log2 fold change, soluble protein after heating vs DMSO (PISA); higher = thermal stabilisation; K562 cells, 10 uM, 30 min; active = over 0.2 and 3.5 SD of the protein, either way, in both replicates (recomputed)
bafetinib = compound: Cc1ccc(NC(=O)c2ccc(CN3CC[C@H](N(C)C)C3)c(C(F)(F)F)c2)cc1Nc1nccc(-c2cncnc2)n1 [bafetinib]
In short: (§1)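 Aliquots of K562 cells (2×10^6 cells/mL) treated with 10 μM compound for 30 min were heated for 3 min over 48°C-58°C. After pooling and extraction in PBS with 0.5% NP-40 at 4°C, soluble protein from a 21,000xg, 90 min spin was quantified by TMTpro 16plex LC-MS/MS with channel sums equalised. Thermal stability is expressed against control samples, from duplicates, as a log2 fold change.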

[1] = compound: Cc1cccc(CC(=O)N2CCc3c2ccc(-c2cn(C)c4ncnc(N)c24)c3F)n1
In short: as §1

nilotinib = compound: Cc1cn(-c2cc(NC(=O)c3ccc(C)c(Nc4nccc(-c5cccnc5)n4)c3)cc(C(F)(F)F)c2)cn1 [nilotinib]
In short: as §1

[2] = compound: Cc1nc(Nc2n[nH]c3c2CN(C(=O)N[C@H](CN(C)C)c2ccccc2)C3(C)C)c2sccc2n1
In short: as §1

dasatinib = compound: Cc1nc(Nc2ncc(C(=O)Nc3c(C)cccc3Cl)s2)cc(N2CCN(CCO)CC2)n1 [dasatinib]
In short: as §1

[3] = compound: Cc1ncc(-c2ccnc(Nc3ccc(S(C)(=O)=O)cc3)n2)n1C(C)C
In short: as §1

[4] = compound: Cn1cc(-c2ccc3c(c2)CCN3C(=O)Cc2cccc(C(F)(F)F)c2)c2c(N)ncnc21
In short: as §1

[5] = compound: Cn1cc(-c2ccc3nnc(C(F)(F)c4ccc5ncccc5c4)n3n2)cn1
In short: as §1

tipifarnib = compound: Cn1cncc1[C@@](N)(c1ccc(Cl)cc1)c1ccc2c(c1)c(-c1cccc(Cl)c1)cc(=O)n2C [tipifarnib]
In short: as §1

mubritinib = compound: FC(F)(F)c1ccc(/C=C/c2nc(COc3ccc(CCCCn4ccnn4)cc3)co2)cc1 [mubritinib]
In short: as §1

[6] = compound: NC(=O)Nc1cc(-c2cccc(F)c2)sc1C(=O)N[C@H]1CCCNC1
In short: as §1

[7] = compound: NC(=O)c1cnc(N[C@@H]2CCCC[C@@H]2N)nc1Nc1cccc(-n2nccn2)c1
In short: as §1

[8] = compound: NC1(c2ccc(-c3nc4ccn5c(=O)[nH]nc5c4cc3-c3ccccc3)cc2)CCC1
In short: as §1

[9] = compound: NCC(=O)Nc1ccc(-n2nc(C(F)(F)F)cc2-c2ccc3c(ccc4ccccc43)c2)cc1
In short: as §1

entinostat = compound: Nc1ccccc1NC(=O)c1ccc(CNC(=O)OCc2cccnc2)cc1 [entinostat]
In short: as §1

vorinostat = compound: O=C(CCCCCCC(=O)Nc1ccccc1)NO [vorinostat]
In short: as §1

citarinostat = compound: O=C(CCCCCCNC(=O)c1cnc(N(c2ccccc2)c2ccccc2Cl)nc1)NO [citarinostat]
In short: as §1

silmitasertib = compound: O=C(O)c1ccc2c(c1)nc(Nc1cccc(Cl)c1)c1ccncc12 [silmitasertib]
In short: as §1

[10] = compound: O=C1NC(=O)C(c2cnc3ccccn23)=C1c1cn2c3c(cc(F)cc13)CN(C(=O)N1CCCCC1)CC2
In short: as §1

[11] = compound: c1cc(OCCN2CCCCC2)cc(-c2n[nH]c3ccc(-c4nnc[nH]4)cc23)c1
In short: as §1

Measured: log2 fold change

CDK5RAP3 isoform 4 (UniProt Q96JB5)
Chain of UniProt Q96JB5 (Q96JB5 whole entry, looked up): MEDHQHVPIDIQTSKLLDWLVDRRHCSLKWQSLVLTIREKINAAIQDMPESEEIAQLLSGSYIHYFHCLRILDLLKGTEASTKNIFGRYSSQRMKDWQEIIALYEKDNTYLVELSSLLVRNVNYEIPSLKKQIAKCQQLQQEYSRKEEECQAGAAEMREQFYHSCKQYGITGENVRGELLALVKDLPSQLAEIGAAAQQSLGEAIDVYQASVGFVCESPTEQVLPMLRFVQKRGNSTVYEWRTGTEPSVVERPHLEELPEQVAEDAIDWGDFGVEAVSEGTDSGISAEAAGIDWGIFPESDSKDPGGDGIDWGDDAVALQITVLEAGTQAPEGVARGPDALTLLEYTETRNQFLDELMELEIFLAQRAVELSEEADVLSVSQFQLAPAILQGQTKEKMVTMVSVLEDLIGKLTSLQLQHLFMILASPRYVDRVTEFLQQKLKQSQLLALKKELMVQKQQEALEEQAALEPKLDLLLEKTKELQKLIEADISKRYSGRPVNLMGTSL
inactive: bafetinib 0.039 | [1] 0.122 | nilotinib -0.094 | [2] 0.012 | dasatinib -0.082 | [3] 0.054 | [4] 0.008 | [5] 0.024 | tipifarnib -0.052 | mubritinib 0.083 | [6] -0.025 | [7] -0.029 | [8] -0.092 | [9] -0.097 | entinostat 0.056 | vorinostat 0.04 | citarinostat 0.065 | silmitasertib -0.004 | [10] -0.04 | [11] 0.019

CSNK1A1 (UniProt P48729)
Chain of UniProt P48729 (P48729 whole entry, looked up): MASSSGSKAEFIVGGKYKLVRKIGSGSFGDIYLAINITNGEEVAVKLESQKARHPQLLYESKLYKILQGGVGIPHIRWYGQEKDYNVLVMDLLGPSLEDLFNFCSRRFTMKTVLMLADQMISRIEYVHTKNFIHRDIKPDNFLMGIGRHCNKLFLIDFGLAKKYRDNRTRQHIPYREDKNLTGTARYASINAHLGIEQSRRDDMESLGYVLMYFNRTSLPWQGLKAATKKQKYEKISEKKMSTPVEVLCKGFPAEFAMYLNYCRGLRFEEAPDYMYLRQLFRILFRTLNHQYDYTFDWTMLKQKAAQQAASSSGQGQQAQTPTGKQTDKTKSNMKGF
inactive: bafetinib -0.044 | [1] -0.156 | nilotinib -0.106 | [2] -0.008 | dasatinib 0.011 | [3] 0.033 | [4] -0.118 | [5] -0.055 | tipifarnib 0.022 | mubritinib -0.086 | [6] -0.067 | [7] -0.001 | [8] 0.031 | [9] 0.019 | entinostat 0.023 | vorinostat -0.087 | citarinostat 0.016 | silmitasertib 0.048 | [10] 0.243 | [11] -0.084

CBX5 (UniProt P45973)
Chain of UniProt P45973 (P45973 whole entry, looked up): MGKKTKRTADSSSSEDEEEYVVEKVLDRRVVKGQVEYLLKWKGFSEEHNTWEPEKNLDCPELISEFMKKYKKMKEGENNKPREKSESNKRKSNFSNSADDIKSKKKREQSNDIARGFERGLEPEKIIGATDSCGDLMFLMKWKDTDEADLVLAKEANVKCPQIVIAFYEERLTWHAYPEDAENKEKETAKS
inactive: bafetinib -0.019 | [1] 0.01 | nilotinib 0.002 | [2] -0.138 | dasatinib -0.069 | [3] -0.064 | [4] -0.01 | [5] -0.02 | tipifarnib -0.048 | mubritinib 0.062 | [6] -0.066 | [7] -0.027 | [8] -0.025 | [9] -0.106 | entinostat 0.025 | vorinostat 0.113 | citarinostat 0.041 | silmitasertib -0.016 | [10] -0.073 | [11] -0.021

CCDC59 (UniProt Q9P031)
Chain of UniProt Q9P031 (Q9P031 whole entry, looked up): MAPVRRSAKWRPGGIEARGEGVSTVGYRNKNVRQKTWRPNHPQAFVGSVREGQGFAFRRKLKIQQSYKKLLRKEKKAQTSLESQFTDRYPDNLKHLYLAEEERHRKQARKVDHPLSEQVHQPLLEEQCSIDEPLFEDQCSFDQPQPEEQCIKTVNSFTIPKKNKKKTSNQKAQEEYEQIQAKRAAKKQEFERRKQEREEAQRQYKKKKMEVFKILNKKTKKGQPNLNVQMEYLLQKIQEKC
inactive: bafetinib 0.117 | [1] -0.041 | nilotinib 0.032 | [2] 0.048 | dasatinib 0.037 | [3] 0.028 | [4] -0.277 | [5] -0.13 | tipifarnib 0.09 | mubritinib -0.056 | [6] -0.033 | [7] 0.122 | [8] 0.166 | [9] 0.139 | entinostat -0.149 | vorinostat -0.099 | citarinostat -0.178 | silmitasertib 0.154 | [10] 0.21 | [11] 0.07

CEMIP2 (UniProt Q9UHN6)
Chain of UniProt Q9UHN6 (Q9UHN6 whole entry, looked up): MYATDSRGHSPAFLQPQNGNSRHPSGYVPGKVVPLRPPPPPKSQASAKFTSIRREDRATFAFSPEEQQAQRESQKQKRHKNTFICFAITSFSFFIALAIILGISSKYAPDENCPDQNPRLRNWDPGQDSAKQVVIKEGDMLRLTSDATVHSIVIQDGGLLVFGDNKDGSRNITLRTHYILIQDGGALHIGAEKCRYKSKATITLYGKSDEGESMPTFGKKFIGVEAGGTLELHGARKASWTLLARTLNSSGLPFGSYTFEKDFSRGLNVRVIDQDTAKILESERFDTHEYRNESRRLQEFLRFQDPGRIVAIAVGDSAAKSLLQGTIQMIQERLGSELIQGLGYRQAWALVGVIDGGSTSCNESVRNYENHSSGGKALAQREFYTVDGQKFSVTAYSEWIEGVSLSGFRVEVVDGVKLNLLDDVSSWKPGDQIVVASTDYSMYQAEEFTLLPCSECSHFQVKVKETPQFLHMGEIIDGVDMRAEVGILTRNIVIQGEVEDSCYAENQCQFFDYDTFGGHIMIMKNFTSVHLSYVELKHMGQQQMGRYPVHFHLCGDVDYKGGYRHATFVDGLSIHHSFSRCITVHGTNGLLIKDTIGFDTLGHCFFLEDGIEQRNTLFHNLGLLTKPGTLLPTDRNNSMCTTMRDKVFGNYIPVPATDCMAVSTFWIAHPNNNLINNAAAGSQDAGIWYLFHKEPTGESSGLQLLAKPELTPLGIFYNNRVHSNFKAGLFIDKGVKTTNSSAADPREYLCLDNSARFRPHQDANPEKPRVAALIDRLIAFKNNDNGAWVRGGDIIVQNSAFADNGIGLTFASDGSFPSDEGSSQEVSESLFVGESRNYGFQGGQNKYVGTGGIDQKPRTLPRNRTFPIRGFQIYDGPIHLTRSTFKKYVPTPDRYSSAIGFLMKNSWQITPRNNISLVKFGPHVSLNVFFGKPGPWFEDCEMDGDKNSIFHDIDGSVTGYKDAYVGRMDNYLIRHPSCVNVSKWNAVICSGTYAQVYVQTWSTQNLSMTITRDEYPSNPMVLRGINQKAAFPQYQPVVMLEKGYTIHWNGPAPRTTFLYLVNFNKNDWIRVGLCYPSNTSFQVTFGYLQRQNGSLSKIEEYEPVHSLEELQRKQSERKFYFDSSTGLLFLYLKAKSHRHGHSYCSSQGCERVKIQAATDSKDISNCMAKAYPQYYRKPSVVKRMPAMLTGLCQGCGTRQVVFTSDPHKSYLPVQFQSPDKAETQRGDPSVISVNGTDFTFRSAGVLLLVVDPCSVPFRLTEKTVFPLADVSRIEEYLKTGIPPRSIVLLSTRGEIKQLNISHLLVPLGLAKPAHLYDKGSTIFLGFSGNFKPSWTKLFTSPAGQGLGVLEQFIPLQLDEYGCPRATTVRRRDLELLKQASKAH
inactive: bafetinib -0.018 | [1] 0.002 | nilotinib 0.069 | [2] 0.083 | dasatinib -0.044 | [3] 0.031 | [4] 0.03 | [5] 0.179 | tipifarnib 0.033 | mubritinib -0.024 | [7] 0.072 | [8] -0.243 | [9] -0.072 | vorinostat 0.038 | citarinostat 0.124 | silmitasertib 0.057 | [10] 0.034 | [11] -0.078

CHAF1A (UniProt Q13111)
Chain of UniProt Q13111 (Q13111 whole entry, looked up): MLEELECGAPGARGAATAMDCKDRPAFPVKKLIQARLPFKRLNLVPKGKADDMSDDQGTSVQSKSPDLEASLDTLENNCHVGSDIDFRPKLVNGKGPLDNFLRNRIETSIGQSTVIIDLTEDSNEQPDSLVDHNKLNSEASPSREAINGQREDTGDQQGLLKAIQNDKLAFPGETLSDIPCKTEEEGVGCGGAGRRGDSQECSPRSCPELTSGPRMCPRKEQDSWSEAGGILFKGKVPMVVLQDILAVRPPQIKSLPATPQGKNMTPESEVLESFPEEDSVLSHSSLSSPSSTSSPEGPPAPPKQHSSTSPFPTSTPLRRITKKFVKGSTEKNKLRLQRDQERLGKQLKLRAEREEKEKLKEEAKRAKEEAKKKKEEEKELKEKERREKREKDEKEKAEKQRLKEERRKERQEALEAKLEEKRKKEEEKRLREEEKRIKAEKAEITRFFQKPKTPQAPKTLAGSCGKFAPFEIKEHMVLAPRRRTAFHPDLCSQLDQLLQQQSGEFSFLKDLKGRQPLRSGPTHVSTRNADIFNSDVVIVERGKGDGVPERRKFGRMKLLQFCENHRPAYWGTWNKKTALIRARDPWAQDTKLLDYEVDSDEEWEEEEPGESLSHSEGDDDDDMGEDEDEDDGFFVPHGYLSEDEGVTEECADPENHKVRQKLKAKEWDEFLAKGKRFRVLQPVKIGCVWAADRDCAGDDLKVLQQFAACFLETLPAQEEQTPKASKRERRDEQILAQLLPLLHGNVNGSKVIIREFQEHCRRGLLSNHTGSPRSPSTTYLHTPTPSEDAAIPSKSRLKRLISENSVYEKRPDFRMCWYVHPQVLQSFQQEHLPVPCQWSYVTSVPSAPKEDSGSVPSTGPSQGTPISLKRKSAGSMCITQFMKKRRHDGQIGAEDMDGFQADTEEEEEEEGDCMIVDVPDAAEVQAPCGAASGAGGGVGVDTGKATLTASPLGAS
inactive: bafetinib -0.154 | [1] -0.04 | nilotinib 0.053 | [2] 0.047 | dasatinib 0.016 | [3] -0.074 | [4] 0.006 | [5] 0.002 | tipifarnib 0.015 | mubritinib 0.034 | [6] 0.087 | [7] 0.046 | [8] 0.036 | entinostat -0.141 | vorinostat 0.121 | citarinostat 0.005 | silmitasertib -0.019 | [10] -0.167
active: [11] -0.439

CIT isoform 4 (UniProt O14578)
inactive: bafetinib -0.01 | [1] 0.07 | nilotinib -0.049 | [2] -0.065 | dasatinib -0.064 | [3] -0.03 | [4] 0.006 | [5] -0.075 | tipifarnib -0.009 | mubritinib 0.031 | [6] -0.072 | [7] -0.101 | [8] -0.108 | [9] 0 | entinostat 0.025 | vorinostat 0.041 | citarinostat -0.222 | silmitasertib 0.049 | [10] 0.049 | [11] 0.293

CPT2 (UniProt P23786)
Chain of UniProt P23786 (P23786 whole entry, looked up): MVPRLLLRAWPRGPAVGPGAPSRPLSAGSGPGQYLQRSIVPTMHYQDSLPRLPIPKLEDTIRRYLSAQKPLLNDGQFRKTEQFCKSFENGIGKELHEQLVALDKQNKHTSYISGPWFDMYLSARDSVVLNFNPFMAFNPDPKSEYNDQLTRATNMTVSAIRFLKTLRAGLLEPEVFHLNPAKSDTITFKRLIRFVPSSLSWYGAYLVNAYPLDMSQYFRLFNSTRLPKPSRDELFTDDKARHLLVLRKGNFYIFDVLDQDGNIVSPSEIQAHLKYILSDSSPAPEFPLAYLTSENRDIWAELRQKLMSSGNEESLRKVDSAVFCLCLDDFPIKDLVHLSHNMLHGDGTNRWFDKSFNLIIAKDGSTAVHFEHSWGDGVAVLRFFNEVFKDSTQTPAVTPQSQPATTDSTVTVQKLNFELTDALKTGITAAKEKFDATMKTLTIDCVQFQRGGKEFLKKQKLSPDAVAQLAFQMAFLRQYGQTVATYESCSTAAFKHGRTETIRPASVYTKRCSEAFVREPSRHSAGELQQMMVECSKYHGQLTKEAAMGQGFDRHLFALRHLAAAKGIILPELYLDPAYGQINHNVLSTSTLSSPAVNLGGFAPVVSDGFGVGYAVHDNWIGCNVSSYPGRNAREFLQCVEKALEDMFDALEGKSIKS
active: mubritinib 0.763
inactive: bafetinib -0.115 | [1] 0.008 | nilotinib 0.096 | [2] -0.003 | dasatinib 0.217 | [3] 0.047 | [4] 0.268 | [5] 0.265 | tipifarnib -0.076 | [6] -0.045 | [7] -0.264 | [8] 0.193 | [9] -0.052 | entinostat 0.174 | vorinostat -0.097 | citarinostat -0.109 | silmitasertib -0.08 | [10] 0.014 | [11] 0.157

CDK1 (UniProt P06493)
Chain of UniProt P06493 (P06493 whole entry, looked up): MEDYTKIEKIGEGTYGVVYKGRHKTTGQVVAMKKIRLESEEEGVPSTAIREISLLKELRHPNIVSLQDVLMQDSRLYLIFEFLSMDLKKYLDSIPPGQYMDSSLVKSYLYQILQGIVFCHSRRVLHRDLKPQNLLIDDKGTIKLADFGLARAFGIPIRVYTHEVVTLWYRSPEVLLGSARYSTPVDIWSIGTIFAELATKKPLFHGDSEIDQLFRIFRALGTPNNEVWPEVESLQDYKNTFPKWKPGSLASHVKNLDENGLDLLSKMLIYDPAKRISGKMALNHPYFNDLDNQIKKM
inactive: bafetinib 0.002 | [1] -0.022 | nilotinib 0.022 | [2] -0.196 | dasatinib -0.092 | [3] -0.199 | [4] -0.067 | [5] -0.023 | tipifarnib -0.019 | mubritinib 0.083 | [6] -0.036 | [7] 0.004 | [8] -0.068 | [9] -0.047 | entinostat 0 | vorinostat 0.05 | citarinostat 0.051 | [10] -0.079 | [11] -0.032
